# Reference: the OligoGym collection
# Legend:
# Assay in all cases: pooled miR-30 sensor sort-seq; sequence = guide strand
# Conditions in all cases: shRNA
# SMYD3 = biological target: SMYD3
# SNAP23 = biological target: SNAP23
# SNAPC2 = biological target: SNAPC2
# SNCG = biological target: SNCG
sequence,measurement,setting,value
TTTTTCTGACACTTAGCACTAC,sensor-assay potency score (higher = more potent),SMYD3,-0.019
TATAACTGCAACTTAAATCAAA,sensor-assay potency score (higher = more potent),SNAP23,-0.858
TAGATCTTCTCAAAGTCCACAG,sensor-assay potency score (higher = more potent),SNAPC2,-0.173
AGTACTTGTAGATCTTCTCAAA,sensor-assay potency score (higher = more potent),SNAPC2,-1.85
TTAGATACTACATTGCAAGGTG,sensor-assay potency score (higher = more potent),SNAP23,0.78
TTAGTTATGCTATTACATGGGC,sensor-assay potency score (higher = more potent),SNAP23,-0.215
TTTGTTAATATTTGACTCCAGA,sensor-assay potency score (higher = more potent),SMYD3,-0.278
TTGAGTCAGGTTCTCTTCCATT,sensor-assay potency score (higher = more potent),SNAP23,-1.05
TTGAACTTCCTTCCATACTTGC,sensor-assay potency score (higher = more potent),SMYD3,-0.357
TTATCTTCTCAGCCAGATCCGT,sensor-assay potency score (higher = more potent),SNAPC2,-0.528
TTTTACTGAGGTAACAACCTCT,sensor-assay potency score (higher = more potent),SNAP23,0.719
TTGTTCCTTTTGTTCATCCAGC,sensor-assay potency score (higher = more potent),SNAP23,-0.861
TTCTTCTAAAAGTAGAATCAAA,sensor-assay potency score (higher = more potent),SMYD3,-1.27
TTTTCTGACACTTAGCACTACA,sensor-assay potency score (higher = more potent),SMYD3,-0.327
TTTCAGTTCGCTGTGCTCGGCC,sensor-assay potency score (higher = more potent),SNAPC2,-0.483
AAGTACTTGTAGATCTTCTCAA,sensor-assay potency score (higher = more potent),SNAPC2,0.257
TAATGTATCCACCACTGGCTGC,sensor-assay potency score (higher = more potent),SNAP23,-0.654
TAGCATATCAGCATCCTTGTCC,sensor-assay potency score (higher = more potent),SMYD3,0.139
TAGAATCAAATCTTCAATCAGG,sensor-assay potency score (higher = more potent),SMYD3,-0.0994
TCAGGGGACAGATCCCAGCTGC,sensor-assay potency score (higher = more potent),SNAPC2,-0.373
TTCTCAGCCAGATCCGTCCAGA,sensor-assay potency score (higher = more potent),SNAPC2,-0.94
TTCAGTGGAGGGACCAGCCGAC,sensor-assay potency score (higher = more potent),SNAPC2,-0.383
TTCTTTGTTCTATTACATGGGC,sensor-assay potency score (higher = more potent),SNAP23,-0.51
AAGTGACATGAGCAGGTCGAGG,sensor-assay potency score (higher = more potent),SNAPC2,-1.64
TAATATTTGACTCCAGATCATA,sensor-assay potency score (higher = more potent),SMYD3,-1.27
TTGAACACAATCGAACAGTTGG,sensor-assay potency score (higher = more potent),SMYD3,0.615
ACAACATTCTCCTTGGTCTTGG,sensor-assay potency score (higher = more potent),SNCG,-0.611
TGTAGATCTTCTCAAAGTCCAC,sensor-assay potency score (higher = more potent),SNAPC2,-0.752
TTGCGCACCACCCCGGAGGTGA,sensor-assay potency score (higher = more potent),SNCG,-1.19
TAATCTGGTGAGCTCTCTGTTG,sensor-assay potency score (higher = more potent),SNAP23,-0.844
